Where a structure was tested more than once in an assay, its records may differ in their call. The source made the active and inactive calls. How the source made its calls: active means hit-call score of the fitted dose curve at least 0.9, where 1 is the maximum; inactive means score below 0.9.

Drawing on PubChem BioAssay (EPA / NIEHS), this text covers outcome and AC50 for five molecules.

Read-out in test [1]: Tissue Factor, F3 (gene 2152)
The experiment in a line: BSK_CASM3C_TissueFactor: BioMAP Diversity Plus: CASM3C Assay for Tissue Factor Biomarker Activity (AID 2283052).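 Further: cell surface tissue factor protein level read by ELISA.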 The following applies: primary human coronary artery smooth muscle cells; actives raise or lower the signal.

Read-out in test [2]: Interferon-gamma inducible Protein 10 (IP10), CXCL10 (gene 3627)
The test can be described thus: BSK_hDFCGF_IP10: BioMAP Diversity Plus: hDFCGF Assay for Interferon-gamma inducible Protein 10 (IP10) Biomarker Activity (AID 2283053). Conditions: primary human foreskin fibroblasts; actives raise or lower the signal. The procedure, abridged: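 Cells: human dermal foreskin fibroblasts. Exposure: 24 h post-dosing. Detection: IP-10 ELISA, with values expressed against DMSO controls and fitted in both directions.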

Read-out in test [3]: Urokinase-type plasminogen activator receptor (uPAR), PLAUR (gene 5329)
The experiment in a line: BSK_CASM3C_uPAR: BioMAP Diversity Plus: CASM3C Assay for Urokinase-type plasminogen activator receptor (uPAR) Biomarker Activity (AID 2283054).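 Further: cell-surface uPAR protein level quantified by ELISA.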 The following applies: primary human coronary artery smooth muscle cells; actives raise or lower the signal.

Read-out in test [4]: Vascular cell adhesion molecule 1 (VCAM1), VCAM1 (gene 7412)
The experiment in a line: BSK_CASM3C_VCAM1: BioMAP Diversity Plus: CASM3C Assay for Vascular cell adhesion molecule 1 (VCAM1) Biomarker Activity (AID 2283055).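 Further: VCAM-1 protein level quantified by ELISA on the cells.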 Conditions: primary human coronary artery smooth muscle cells; actives raise or lower the signal.

Read-out in test [5]: Collagen III, COL3A1 (gene 1281)
The test can be described thus: BSK_hDFCGF_CollagenIII: BioMAP Diversity Plus: hDFCGF Assay for Collagen III Biomarker Activity (AID 2283056). The following applies: primary human foreskin fibroblasts; actives raise or lower the signal. Summed up: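 ELISA read-out of collagen III from human skin fibroblast cultures sampled 24 h post-dosing. Values were derived by bidirectional fitting relative to the DMSO vehicle control.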

Read-out in test [6]: Epidermal growth factor receptor (EGFR), EGFR (gene 1956)
The test can be described thus: BSK_hDFCGF_EGFR: BioMAP Diversity Plus: hDFCGF Assay for Epidermal growth factor receptor (EGFR) Biomarker Activity (AID 2283057). Conditions: primary human foreskin fibroblasts; actives raise or lower the signal. The procedure, abridged: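 Dosing human primary skin fibroblasts, then measuring surface EGFR by ELISA at 24 h, gives the endpoint; gains and losses relative to DMSO were fitted in both directions.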

Read-out in test [7]: Interleukin-8 (IL8), CXCL8 (gene 3576)
The experiment in a line: BSK_hDFCGF_IL8: BioMAP Diversity Plus: hDFCGF Assay for Interleukin-8 (IL8) Biomarker Activity (AID 2283058). The following applies: primary human foreskin fibroblasts; actives raise or lower the signal. The procedure, abridged: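 Cells used are human skin primary fibroblasts. Chemical is added, cultures run 24 h, then IL-8 is quantified by ELISA, and gain or loss versus DMSO control is fitted in both directions.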

The nature of test [8]: BSK_hDFCGF_Proliferation: Cell Proliferation Assessment in the BioMAP Diversity Plus: hDFCGF Assay (AID 2283059).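 Further: curves fitted for both rise and fall of signal versus DMSO baseline.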 The following applies: primary human foreskin fibroblasts. The procedure, abridged: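 Sub-confluent human foreskin fibroblast cultures receive test chemical […]. Relative cell number is quantified by sulforhodamine B staining (0.1%, after 10% TCA fixation) at 560 nm, with bidirectional fitting referenced to DMSO.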

Read-out in test [9]: Macrophage colony-stimulating factor (MCSF), CSF1 (gene 1435)
The test can be described thus: BSK_hDFCGF_MCSF: BioMAP Diversity Plus: hDFCGF Assay for Macrophage colony-stimulating factor (MCSF) Biomarker Activity (AID 2283060). The following applies: primary human foreskin fibroblasts; actives raise or lower the signal. The procedure, abridged: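 Primary human foreskin fibroblasts dosed with chemical; 24 h later, M-CSF quantified by ELISA; curves fitted in both directions vs DMSO negative control.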

The nature of test [10]: BSK_hDFCGF_SRB: Viability Assessment in the BioMAP Diversity Plus: hDFCGF Assay (AID 2283061).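 Further: cells exposed to compound for 24 h before the read.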 The following applies: primary human foreskin fibroblasts. The procedure, abridged: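 Readout is SRB absorbance at 560 nm, reflecting total protein in parallel cultures of human foreskin fibroblasts harvested 24 h after chemical dosing. Activity was fitted bidirectionally relative to DMSO.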

Read-out in test [11]: TIMP metallopeptidase inhibitor 1 (TIMP1), TIMP1 (gene 7076)
The experiment in a line: BSK_hDFCGF_TIMP1: BioMAP Diversity Plus: hDFCGF Assay for TIMP metallopeptidase inhibitor 1 (TIMP1) Biomarker Activity (AID 2283062). Conditions: primary human foreskin fibroblasts; actives raise or lower the signal. The procedure, abridged: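 Human skin fibroblasts (primary), hDFCGF system; compound exposure 24 h; TIMP-1 by ELISA; bidirectional fit vs DMSO negative control; overt cytotoxicity by SRB in parallel wells.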

Read-out in test [12]: Monokine induced gamma interferon (MIG), CXCL9 (gene 4283)
The experiment in a line: BSK_hDFCGF_MIG: BioMAP Diversity Plus: hDFCGF Assay for Monokine induced gamma interferon (MIG) Biomarker Activity (AID 2283063). Conditions: primary human foreskin fibroblasts; actives raise or lower the signal. Summed up:
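Chemicals were added to primary human foreskin fibroblast cultures, which were sampled 24 h later. MIG levels were then quantified by ELISA and responses fitted in both directions relative to DMSO.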

Read-out in test [13]: Matrix Metallopeptidase 1 (MMP1), MMP1 (gene 4312)
The test can be described thus: BSK_hDFCGF_MMP1: BioMAP Diversity Plus: hDFCGF Assay for Matrix Metallopeptidase 1 (MMP1) Biomarker Activity (AID 2283064). The following applies: primary human foreskin fibroblasts; actives raise or lower the signal. The procedure, abridged:
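ELISA read-out of MMP1 from human foreskin fibroblasts (primary skin cells), 24 h post-dose. Gain or loss of signal was fitted bidirectionally versus DMSO negative control; cytotoxicity was checked by SRB in parallel cultures.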

Read-out in test [14]: Vascular cell adhesion molecule 1 (VCAM1), VCAM1 (gene 7412)
The experiment in a line: BSK_hDFCGF_VCAM1: BioMAP Diversity Plus: hDFCGF Assay for Vascular cell adhesion molecule 1 (VCAM1) Biomarker Activity (AID 2283065).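 On AC50: VCAM-1 protein level quantified by ELISA after 24 h chemical exposure.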 The following applies: primary human foreskin fibroblasts; actives raise or lower the signal. Summed up: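 Human foreskin fibroblast primary cells, chemical exposure 24 h; VCAM-1 by ELISA; bidirectional fit, DMSO = negative control/baseline.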

Read-out in test [15]: Plasminogen activator inhibitor-1 (PAI1), SERPINE1 (gene 5054)
The test can be described thus: BSK_hDFCGF_PAI1: BioMAP Diversity Plus: hDFCGF Assay for Plasminogen activator inhibitor-1 (PAI1) Biomarker Activity (AID 2283066). Conditions: primary human foreskin fibroblasts; actives raise or lower the signal. Summed up: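 Fibroblasts from human foreskin were treated with test chemical. After 24 h, PAI-1 was measured by ELISA. Activity was fitted in both directions relative to DMSO.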

Read-out in test [16]: Intercellular Adhesion Molecule 1 (ICAM1), ICAM1 (gene 3383)
The experiment in a line: BSK_KF3CT_ICAM1: BioMAP Diversity Plus: KF3CT Assay for Intercellular Adhesion Molecule 1 (ICAM1) Biomarker Activity (AID 2283067). Conditions: primary human keratinocytes with fibroblasts; actives raise or lower the signal. Summed up: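 ICAM-1 levels are measured by ELISA 24 h after dosing a primary human co-culture of keratinocytes and foreskin fibroblasts. Activity in either direction is fitted relative to DMSO vehicle.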

Read-out in test [17]: Interferon-gamma inducible Protein 10 (IP10), CXCL10 (gene 3627)
The experiment in a line: BSK_KF3CT_IP10: BioMAP Diversity Plus: KF3CT Assay for Interferon-gamma inducible Protein 10 (IP10) Biomarker Activity (AID 2283068). Conditions: primary human keratinocytes with fibroblasts; actives raise or lower the signal. The procedure, abridged: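 ELISA read-out of IP-10 after 24 h chemical dosing of human skin primary co-culture (keratinocytes, foreskin fibroblasts). Gain or loss of signal relative to DMSO, bidirectional curve fit.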

Test [18] is described as follows: BSK_KF3CT_SRB: Viability Assessment in the BioMAP Diversity Plus: KF3CT Assay (AID 2283069).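 Further: total protein by sulforhodamine B staining as a cytotoxicity measure; read 24 h after compound addition; fitted for both signal gain and loss against DMSO baseline.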 Conditions: primary human keratinocytes with fibroblasts. The procedure, abridged: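 SRB read-out at 560 nm (0.1% stain, TCA-fixed cells) gauges overt cytotoxicity in a human skin keratinocyte–fibroblast co-culture 24 h post-dosing. Signal change was fitted bidirectionally relative to DMSO control.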

Read-out in test [19]: Interleukin-1 alpha (IL1a), IL1A (gene 3552)
The test can be described thus: BSK_KF3CT_IL1a: BioMAP Diversity Plus: KF3CT Assay for Interleukin-1 alpha (IL1a) Biomarker Activity (AID 2283070). The following applies: primary human keratinocytes with fibroblasts; actives raise or lower the signal. The procedure, abridged: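 Primary skin co-culture (keratinocytes, foreskin fibroblasts), 24 h exposure; ELISA for IL-1a; bidirectional curve fit vs DMSO.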

Consider `CCS(=O)(=O)c1cccnc1S(=O)(=O)NC(=O)Nc1nc(OC)cc(OC)n1`, for which the result in test [1], in test [2], in [3], in test [4], in test [5] and in test [6] was inactive. In addition, the result in test [7], in test [8], in test [9], in [10], in test [11] and in [12] was inactive. For the same molecule, the outcome in test [13], in test [14], in test [15], in test [16], in test [18] and in test [19] was inactive. Besides, the AC50 in test [17] was 0.266 µM (active).

`CC[C@H](C)[C@H]1O[C@]2(C=C[C@@H]1C)C[C@@H]1C[C@@H](C/C=C(\C)[C@@H](O[C@H]3C[C@H](OC)[C@@H](O[C@H]4C[C@H](OC)[C@@H](O)[C@H](C)O4)[C@H](C)O3)[C@@H](C)/C=C/C=C3\CO[C@@H]4[C@H](O)C(C)=C[C@@H](C(=O)O1)[C@]34O)O2` (tested in a mixture with another compound): the result in test [1] was inactive. Further, the AC50 is 10.7 µM (active) in test [2]; 12.2 µM (active) in test [3]; 15 µM (active) in test [4]; 6.63 µM (active) in test [5]; 5.21 µM (active) in test [6]; 9.73 µM (active) in test [7]. Besides, the AC50 is 5.3 µM (active) in [8]; 8.11 µM (active) in [9]; 6.68 µM (active) in test [10]; 9.96 µM (active) in test [11]; 12.9 µM (active) in [12]; 9.79 µM (active) in [13]. The AC50 was 9.78 µM (active) in test [14]; 6.95 µM (active) in test [15]; 14.1 µM (active) in [16]; 12.5 µM (active) in test [17]; 14.1 µM (active) in test [18]; 6.95 µM (active) in test [19].

For `CCCN(CCC)c1c([N+](=O)[O-])cc(C(F)(F)F)cc1[N+](=O)[O-]`, the outcome in test [1], in [3], in test [4], in test [5], in test [6] and in test [7] was inactive. The outcome in test [11], in test [12], in test [16], in test [18] and in test [19] was inactive. Further, the AC50 in test [2] was 15.2 µM (active); in [8] it was 29.6 µM (active); in test [9], 28.6 µM (active); in [10], 30.9 µM (active); in test [13] it was 4.1 µM (active); in [14], 7.77 µM (active). Also, the AC50 in test [15] was 29.4 µM (active); in [17], 28.8 µM (active).

As for `CCc1ccc(C(=O)NN(C(=O)c2cc(C)cc(C)c2)C(C)(C)C)cc1`, the result in test [1], in test [2], in test [3], in test [4], in test [5] and in test [6] was inactive. Besides, the result in [7], in [8], in test [9], in test [10], in test [11] and in [12] was inactive. Moreover, the outcome in test [13], in [14], in [15], in test [16], in test [17] and in test [18] was inactive. Further, the outcome in test [19] was inactive.

For `O=C(O)C(F)(F)C(F)(F)C(F)(F)C(F)(F)C(F)(F)C(F)(F)C(F)(F)F`, the outcome in test [1], in test [2], in [3], in test [4], in [5] and in [6] was inactive. Moreover, the result in test [7], in test [8], in test [9], in test [10], in [11] and in test [12] was inactive. The result in test [13], in test [14], in test [15], in test [16], in [17] and in test [18] was inactive. Besides, the outcome in test [19] was inactive. Besides, the AC50 in [6] was 22.4 µM (active); in test [8], 8.07 µM (active); in [10], 1.5 µM (active); in test [12], 30 µM (active); in [19], 30 µM (active).

As a reminder, the AC50 is the midpoint of the concentration-response curve, whichever way the signal moves.
